Measured values from the supplement of paper PMC3334620.
The full ranking holds about 33,000 sequences; the median of “E-score (-0.5 to 0.5)” is about -8e-05, and the highest 2% start at about 0.23. Only a selection was taken, and the highest values are over-represented in it overall.

The sequences below were run against T1, Nrg2 (UniProt P38082) (assay: PBM E-score (8-mer binding enrichment) (E-score (-0.5 to 0.5)); higher = stronger / more preferred TF binding). Conditions: protein concentration: 100 nM; construct: GST-full length.
T1 sequence: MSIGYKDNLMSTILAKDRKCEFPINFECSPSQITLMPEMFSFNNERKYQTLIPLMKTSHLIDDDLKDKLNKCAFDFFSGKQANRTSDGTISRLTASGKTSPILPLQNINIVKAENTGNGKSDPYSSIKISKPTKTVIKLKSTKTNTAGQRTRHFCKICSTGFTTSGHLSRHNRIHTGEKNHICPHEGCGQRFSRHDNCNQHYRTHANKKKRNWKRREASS
Procedure: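 Universal 'all 10-mer' protein binding microarrays (Agilent AMADID 015681) probed with GST-tagged S. cerevisiae TFs (full-length or DBD) made by in vitro transcription/translation (PURExpress), about 100-200 nM. Bound TF was detected with fluorescent anti-GST. Each ungapped 8-mer (which stands for itself and its reverse complement) is scored by the PBM enrichment score (E-score), a modified Wilcoxon-Mann-Whitney statistic from -0.5 to +0.5, computed with the Universal PBM Analysis Suite. Scale: above 0.35 generally sequence-specific binding.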

Sequence | PBM E-score
CGAAATCA | 0.244
CGCAAAGA | 0.111
CGAATCAA | 0.22
ACTAGAGT | -0.204
ACCACAAT | -0.0522
CGCGGTTC | 0.0879
CACTGAGC | -0.0828
AACGGCGT | -0.11
AGTGGTTC | -0.0506
GTATCATA | 0.251
ACCGCCAC | -0.117
CGATATAG | 0.14
AAGGGGTG | -0.00477
ACTACAGG | 0.237
AACAAGGT | 0.0681
TGTTATAA | 0.163
TCTCTTAA | 0.123
AATATCGA | 0.244
AAATAATC | 0.0163
GTCACGCA | 0.0867
CTGTATTA | 0.147
ATCGGAAA | 0.0359

Sequence | PBM E-score
AACACGAC | 0.0492
AGTCAGTC | -0.127
AGGACCCA | -0.179
CTCCAACA | 0.0834
ATCCCTGA | 0.256
ACCATGGG | -0.0447
CTACTGAG | -0.00592
CCTATCAC | -0.00258
GGGTCCAC | 0.301
AGAACGAA | 0.179
CACGCCTA | -0.227
GATTGGCA | -0.0954
AAGAAGGC | -0.197
AGGGTCTG | 0.216
ACAACAGA | -0.0576
GAGACAGA | 0.14
AAAAGTAG | 0.0358
GAACTGTC | 0.0447
TCGCGAAA | 0.161
GTCAAAAC | 0.0485
GATACATA | 0.246
CTCTCACA | 0.124

Sequence | PBM E-score
GGCGACCA | -0.146
AATATAAT | 0.0957
AGGCGCGC | 0.0865
GATACTAC | 0.13
ACATATAA | 0.211
GCTCTCAA | 0.047
ATTCAGGG | 0.367
CGGCCCCA | -0.253
ATGTCCGG | 0.0983
AATGGGGA | 0.0109
AAACCCTG | 0.318
GGCGCCTA | -0.0964
ATGGAATA | 0.235
CTTGTTTC | 0.0127
AACATAAG | 0.246
ACGTCAGC | 0.129
CTTAGTAA | 0.0233
GCGAACAA | 0.322
AATTGAGG | 0.0708
ATTCATAC | 0.238
CGATATTC | 0.153
AAATCGCC | 0.00869

Sequence | PBM E-score
ATTTTCCG | 0.249
CTGGTGCC | -0.212
GAGGCCTC | -0.327
ACTCGTTG | -0.109
GTCCCGTA | -0.111
ATATCCGA | 0.235
AAATCGCA | 0.158
ACCAACAA | 0.245
ACGGTTCG | -0.169
AGAGCGCT | 0.0785
CTCATTTC | -0.0953
AACAAATA | 0.247
AGATACAG | 0.136
CAGGGACC | 0.4
TCATATCA | 0.0508
ACTCTGCC | -0.142
CAGTTGCC | -0.092
GTATGCAA | 0.0781
TACTTCGA | 0.23
ATATACTC | 0.0973
CGGGTGAA | 0.16
AAGGAAAA | 0.0535

Sequence | PBM E-score
CTAATTGA | 0.0446
CGCACAAG | 0.0299
AGGACCCT | 0.369
GGACCCTA | 0.305
ATATAGTC | 0.196
CAATTGCC | -0.00722
ACTAAGAA | 0.221
ATGATCTA | 0.236
CGGTTGAA | 0.101
CCAATAAA | 0.079
GCTATATA | 0.0573
CGGCCATA | -0.123
CGGCGCCA | 0.0132
ACGACCCG | 0.168
CCCTGAGG | 0.236
CGCTAGCC | -0.255
AAACCGCC | 0.041
CTACTTGC | 0.141
TAAATCGA | 0.151
CTCACGCC | 0.0298
CACGCGGG | -0.0425
